For eleven molecules, max response, outcome and Potency results are on record in PubChem BioAssay (NCATS).

Experiment [1] in a line: qHTS Assay for Identifying Gametocytocidal Compounds (AID 743244).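 Further: on the % scale 0 is the no-effect control and ±100 the full control effect; actives lower the fluorescent signal which means gametocytes are killed.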 The settings on record: P. falciparum 3D7 stage III-V gametocytes, alamarBlue, 72 h; max response: hits give low values. Summed up: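 P. falciparum 3D7 stage III–V gametocytes (20,000 cells/well) were exposed to compounds for 72 h at 37 °C, 5% CO2. AlamarBlue was then added for 24 h; decreased resorufin fluorescence (Ex 525/Em 598 nm) indicated loss of viability.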
(In general: Quantitative high-throughput screening tests each substance at several concentrations.)

A short description of experiment [2]: qHTS assay for measurement of the activity of small molecule inhibitors on Zika virus induced Caspase-3 activity in human astrocytoma cells (AID 1224859).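 Further: plate controls were ZIKV-infected untreated cells for no effect and uninfected cells for full effect.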 Summed up:
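Luminescence read-out (Caspase-Glo 3/7, 30 min RT) of caspase activity in SNB-19 cells infected 6 h with ZIKV, 2 FFU/cell, after 1 h compound pretreatment; % inhibition from induction normalised to uninfected (0%) and infected (100%) wells.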

The nature of experiment [3]: Natriuretic polypeptide receptor (hNpr1) antagonism - Pilot counterscreen GloSensor control cell line (AID 1347045; calls by dose curve; further: potency means the concentration at half of the fitted maximal effect). The essentials: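 Cells were first seeded and incubated overnight at 37C, then loaded with 2% GloSensor substrate for 2 h. Compounds were added for 30 min at room temperature, followed by a baseline read, 50 uM SNP and a final read after 20 min.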
For orientation: A counterscreen serves to expose hits that act by an unwanted route or on another target.

The target in experiment [4] is Atrial natriuretic peptide receptor 1 (Homo sapiens) (UniProt P16066). Briefly: Natriuretic polypeptide receptor (hNpr1) antagonism - Pilot screen (AID 1347049; calls by dose curve;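 further: agonist-evoked cGMP luminescence read 20 min after hNppA addition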; further: potency means the concentration at half of the fitted maximal effect). The essentials: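 cGMP-sensor HEK293/hNpr1 cells, 1500/well, plated overnight at 37C. 2% GloSensor reagent, 2 h RT. Compound (23 nL pin transfer) 30 min RT, baseline luminescence pre-read. 0.1 nM hNppA, 20 min RT, post-read.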
Atrial natriuretic peptide receptor 1 (Homo sapiens), sequence (P16066 whole entry, looked up): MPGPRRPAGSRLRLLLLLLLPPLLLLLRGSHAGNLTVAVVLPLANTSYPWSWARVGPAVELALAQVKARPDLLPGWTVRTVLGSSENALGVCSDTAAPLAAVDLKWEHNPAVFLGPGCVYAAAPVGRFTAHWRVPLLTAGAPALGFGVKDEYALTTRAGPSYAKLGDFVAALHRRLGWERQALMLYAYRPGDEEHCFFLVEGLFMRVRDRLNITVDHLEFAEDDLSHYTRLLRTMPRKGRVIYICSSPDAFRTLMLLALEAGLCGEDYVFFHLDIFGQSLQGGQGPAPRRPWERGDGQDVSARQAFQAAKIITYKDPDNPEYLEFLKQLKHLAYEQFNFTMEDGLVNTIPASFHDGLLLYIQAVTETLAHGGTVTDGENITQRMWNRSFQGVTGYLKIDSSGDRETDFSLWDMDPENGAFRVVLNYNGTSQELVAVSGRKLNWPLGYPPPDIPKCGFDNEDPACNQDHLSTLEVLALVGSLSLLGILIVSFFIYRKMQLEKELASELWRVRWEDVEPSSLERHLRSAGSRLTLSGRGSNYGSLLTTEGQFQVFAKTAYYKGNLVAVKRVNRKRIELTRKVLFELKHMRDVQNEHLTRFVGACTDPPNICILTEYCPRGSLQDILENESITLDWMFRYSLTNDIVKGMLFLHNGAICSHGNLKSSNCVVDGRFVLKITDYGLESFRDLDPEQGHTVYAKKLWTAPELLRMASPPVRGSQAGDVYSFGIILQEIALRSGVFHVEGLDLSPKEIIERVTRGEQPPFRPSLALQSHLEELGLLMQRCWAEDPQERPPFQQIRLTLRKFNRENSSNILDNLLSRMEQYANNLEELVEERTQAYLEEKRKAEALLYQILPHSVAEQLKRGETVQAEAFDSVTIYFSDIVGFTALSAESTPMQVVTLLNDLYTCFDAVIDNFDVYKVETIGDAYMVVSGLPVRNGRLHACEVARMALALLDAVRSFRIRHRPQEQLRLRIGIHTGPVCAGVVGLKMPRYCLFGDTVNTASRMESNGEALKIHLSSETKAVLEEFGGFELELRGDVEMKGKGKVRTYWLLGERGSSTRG

The target of experiment [5] is Atrial natriuretic peptide receptor 2 (Homo sapiens) (UniProt P20594). Briefly: Natriuretic polypeptide receptor (hNpr2) antagonism - Pilot subtype selectivity assay (AID 1347050; calls by dose curve; further: on the % scale 0 is the no-effect control and ±100 the full control effect). Summed up:
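Luminescence from a genetically encoded cGMP luciferase biosensor in hNpr2-expressing HEK293 cells is read before and 20 min after adding 1 nM hNppC. Test compounds, in interplate 1:5 titrations, are added 30-50 min ahead of the agonist.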

Experiment [6] is described as follows: NS1 protein of Zika virus - qHTS assay to identify small molecule inhibitors in human HEK 293 cells (AID 1347053).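 Further: series mostly up to about 46 µM; plate controls were infected untreated cells for no effect and uninfected cells for full effect; nearly all actives have a fitted effect of over 55% in size.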 The essentials:
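TR-FRET signal from two anti-ZIKV NS1 antibodies quantified NS1 in HEK 293 cells 24 h after MR766 infection at MOI = 0.5; compounds were added 1 h before virus. Uninfected cells and infected cells defined the NS1 normalization range.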

The nature of experiment [7]: qHTS assay to identify small molecule inhibitors of chordoma cells - UCH-1 (AID 1259355). Further: on the % scale 0 is the no-effect control and ±100 the full control effect; nearly all actives have a fitted effect of over 55% in size. The essentials:
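Screening used approved and investigational drugs in 15-point titration against 800 seeded cells per well. A fixed combination of auranofin with camptothecin, doxorubicin, rubitecan and topotecan followed compound addition, and growth was scored by CellTiter-Glo after 48hr.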

A short description of experiment [8]: qHTS assay for cell viability of HEK293 cells (AID 743288). Further: on the % scale 0 is the no-effect control and ±100 the full control effect; nearly all actives have a fitted effect of over 50% in size. The settings on record: ATP luminescence (CellTiter-Glo), 18 h; max response: hits give low values. The essentials: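 Viable-cell counts were inferred from luciferase-based ATP content in HEK293 cells seeded at 2,000/well, pre-incubated ≥5 h, then dosed with DMSO-solubilised compounds for 18 h at 37 C.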

A short description of experiment [9]: qHTS assay for cell viability of the p53RE-bla HCT-116 cell line (AID 743292). Further: on the % scale 0 is the no-effect control and ±100 the full control effect; nearly all actives have a fitted effect of over 55% in size. The essentials:
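ATP-based luminescence, 16 h compound exposure at 37 C, p53RE-bla HCT-116 cells at 4,000/well.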

Experiment [10] in a line: P-glycoprotein substrates identified in KB-3-1 adenocarcinoma cell line, qHTS therapeutic library screen (AID 1346986). Further: on the % scale 0 is the no-effect control and ±100 the full control effect; nearly all actives have a fitted effect of over 60% in size. Summed up: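 In 1536-well format, 500 cells/well received pinned compound titrations and were incubated 72 h, 5% CO2. Viability was read by CellTiter-Glo; cytotoxic if AC50 < 10 uM and efficacy >50%.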
Experiment [11] in a line: P-glycoprotein substrates identified in KB-8-5-11 adenocarcinoma cell line, qHTS therapeutic library screen (AID 1346987). Further: nearly all actives have a fitted effect of over 65% in size. The essentials:
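Luminescence from CellTiter-Glo, read 5 min after addition, quantified survival of KB-8-5-11 (P-gp-overexpressing) cells exposed to compounds for 72 h. AC50 was derived from concentration-response curves.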

A number with no mark means an inactive call. Records with an inconclusive call do not appear. Active and inactive are the calls of the source. Unless noted, the call rests on the fitted dose curve; in most records, active means well fitted curve in the direction sought with a large enough effect; inconclusive means small, poorly fitted or top-dose-only effect, or another doubt; inactive means no such curve, though single readings can be large; an effect the other way counts as inactive or inconclusive.

Atrial natriuretic peptide receptor 2 (Homo sapiens), sequence (P20594 whole entry, looked up): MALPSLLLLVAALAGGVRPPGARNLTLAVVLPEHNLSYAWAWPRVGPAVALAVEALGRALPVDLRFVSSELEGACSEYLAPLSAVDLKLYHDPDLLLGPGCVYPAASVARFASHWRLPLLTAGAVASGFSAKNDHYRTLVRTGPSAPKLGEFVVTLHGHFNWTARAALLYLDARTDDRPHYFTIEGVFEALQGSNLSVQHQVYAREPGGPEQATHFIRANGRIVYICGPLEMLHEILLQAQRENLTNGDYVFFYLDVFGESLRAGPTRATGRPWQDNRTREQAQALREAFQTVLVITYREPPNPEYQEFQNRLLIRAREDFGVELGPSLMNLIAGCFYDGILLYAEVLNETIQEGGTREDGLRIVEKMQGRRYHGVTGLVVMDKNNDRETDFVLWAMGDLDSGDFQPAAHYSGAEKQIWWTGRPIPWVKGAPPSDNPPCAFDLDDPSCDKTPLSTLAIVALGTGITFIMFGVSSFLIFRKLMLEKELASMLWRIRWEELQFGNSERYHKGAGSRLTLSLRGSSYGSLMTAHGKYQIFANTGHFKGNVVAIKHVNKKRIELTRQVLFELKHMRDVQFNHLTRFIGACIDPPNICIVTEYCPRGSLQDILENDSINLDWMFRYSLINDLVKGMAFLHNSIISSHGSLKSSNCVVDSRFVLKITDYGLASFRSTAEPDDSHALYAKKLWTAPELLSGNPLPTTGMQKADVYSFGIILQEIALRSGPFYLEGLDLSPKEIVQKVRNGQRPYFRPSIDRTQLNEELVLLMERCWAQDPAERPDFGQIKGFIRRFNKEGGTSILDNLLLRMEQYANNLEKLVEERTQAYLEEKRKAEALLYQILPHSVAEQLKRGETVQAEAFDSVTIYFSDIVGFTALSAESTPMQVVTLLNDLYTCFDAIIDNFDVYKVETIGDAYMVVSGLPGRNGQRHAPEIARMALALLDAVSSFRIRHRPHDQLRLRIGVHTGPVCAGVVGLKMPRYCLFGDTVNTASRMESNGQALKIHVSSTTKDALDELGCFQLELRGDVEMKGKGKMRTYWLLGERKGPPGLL

`CCNC(=O)[C@H]1O[C@@H](n2cnc3c(N)ncnc32)[C@H](O)[C@@H]1O`: the max response in [1] was -1.58%. Moreover, the molecule was called inactive in experiment [2] and in experiment [6]. For the same molecule, the Potency entry in experiment [3], in experiment [4] and in experiment [5] was “inactive” in each case.
Regarding `[N-]=[N+]=CC(=O)OCC(N)C(=O)O` (configuration not stated), in experiment [7], the Potency entry was “inactive”.
Take `CCCN(CCC)CCc1c[nH]c2ccc(C(N)=O)cc12`: in experiment [1], the max response was -3.58%. The molecule was called inactive in experiment [2]. Also, the Potency entry in experiment [3], in [4] and in experiment [5] was “inactive” throughout.
For `O=C(O)c1cc[c]([Hg][Cl])cc1`, the values for the max response in experiment [1] and in experiment [8] were 33.9% and -11.9%, respectively. For the same molecule, the Potency result in [9], in experiment [3] and in experiment [5] was “inactive” each time. Further, the molecule was called inactive in [2].
As to `CN1CC[C@@]2(C)c3cc(O)ccc3N(C)C12` (some centres not stated), the result in [2] and in experiment [6] was inactive. Further, the Potency entry in experiment [4] and in [5] was “inactive” in each case.
With `C/C(O)=C(\C#N)C(=O)Nc1cc(Br)ccc1Br`, the max response in experiment [1] was -6.48%. Besides, the molecule was classed as inactive in experiment [2]. Moreover, the Potency entry in experiment [10], in experiment [11], in experiment [3], in [4] and in [5] was “inactive” each time.
For `COc1ccc2c(c1)c(CCN1CCOCC1)c(C)n2C(=O)c1cccc(Cl)c1Cl`, the max response in [1] was 23.8%. In addition, the outcome in experiment [2] was inactive. The Potency entry in experiment [3], in experiment [4] and in [5] was “inactive” each time.
On to `CN(N=O)c1cc(O)ccc1O`, for which the molecule was classed as inactive in experiment [2] and in [6]. Moreover, the Potency entry in experiment [4] is “inactive”.
For the molecule `C[N+](C)(C)CC#CCOC(=O)Nc1cccc(Cl)c1`, the max response in experiment [1] is 12.7%. The call in experiment [2] and in experiment [6] was inactive. For the same molecule, the Potency result in [3] and in [5] was “inactive” throughout.
`NC(N)=Nc1ccc2[nH]c3c(c2c1)C[C@@]1(O)[C@H]2Cc4ccc(O)c5c4[C@@]1(CCN2CC1CC1)[C@H]3O5`: the molecule was classed as inactive in experiment [2] and in experiment [6]. Also, the Potency was 6.56 µM (active) in experiment [3] and 19 µM (active) in experiment [4].
Consider `N#CCCN`, for which the max response in [1] was 15.8%. For the same molecule, the result in experiment [2] and in experiment [6] was inactive. The Potency result in [3], in [4] and in experiment [5] was “inactive” in each case.
